Source: PubChem BioAssay (several laboratories)
Compounds with a hit are over-represented: about 2.5% of the library has one in this group of screens.
EWS-Fli inh: blocks EWS/Fli oncoprotein-driven transcription. A673 NR0B1-luciferase reporter, viability-normalised. 350,000 compounds, 0.67% hits. inhibition, % at 12.6 µM;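 active = mean inhibition of at least 50% after viability correction, with every replicate also passing that limit; inconclusive = mean reaches 50% but only one of two replicates passes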;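 note: firefly luciferase signal divided by Alamar Blue viability fluorescence both relative to DMSO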
PAX8 reporter: lowers PAX8-driven luciferase in RMG-I cells | RMG-I TPO-luciferase reporter, SteadyGlo, 24 h | inhibition, % at 12.6 µM | 360,000 compounds, 1.2% hits | AID 652154;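 active = mean replicate inhibition at least 60% with every replicate also reaching 60%; inconclusive = only one of the two criteria is met; inactive = mean below 60% and not all replicates reaching 60%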;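 note: luciferase light reporting Pax8 driven TPO promoter activity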
HIV Env fusion: blocks HIV Env-driven cell-cell fusion; HeLa-JRFL Env/CEM21 cell fusion, luciferase; AID 651610; 360,000 compounds, 1.1% hits; inhibition, % at 12.3 µM;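 active = mean replicate inhibition score of at least 50 and every replicate individually at or above 50; inconclusive = only one of the two criteria met; inactive = mean below 50 and not all replicates reaching 50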
GAA850 FXN act: increases GAA850 frataxin promoter reporter activity; activation, % at 6 µM; HEK293 lucGAA850 FXN promoter luciferase reporter, 24 h; percent of 10 µM SAHA response; 360,000 compounds, 0.56% hits;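 active = activation above the average of all compounds screened plus 3 SD, cutoff fixed separately per campaign, cut at about 7.5% in these data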
CFTR F508del cor: CFTR F508del correction in bronchial cells | activity (quench increase), % at 7.58 µM | 350,000 compounds, 0.36% hits | CFBE cells, YFP halide quenching; stimulated with forskolin plus potentiator P3; % fluorescence drop versus neutral controls;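 active = mean added fluorescence quench of at least 8% versus neutral control, with both replicates also reaching 8%; inconclusive = only one of the mean or replicate conditions met; inactive = mean below 8% and not both replicates reaching 8%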;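 note: cells transiently co-express mutant CFTR-F508del with the halide-sensitive YFP; corrector assay measuring rescue of mutant channel to the surface after 24 h compound exposure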
A number is an active result; i = inactive; ? = inconclusive; nt = no result given; [ ] = dose if it differs, or a comment.

SMILES	EWS-Fli inh	PAX8 reporter	HIV Env fusion	GAA850 FXN act	CFTR F508del cor
COc1ccc2c3c([nH]c2c1)[C@H](CO)N(C(C)=O)CC31CN(C(=O)Nc2ccc(F)cc2)C1	i	nt	i	nt	i
O=C(Nc1ccccc1F)N1C[C@H]2[C@@H](c3ccccc31)[C@@H](CO)N2C(=O)c1ccccn1	i	i	nt	nt	9.7
O=C(CNC(=O)c1cccs1)Nc1cccc(S(=O)(=O)N2CCOCC2)c1	i	i	61.0	i	i
N#C/C(=N/Nc1ccc(OC(F)(F)F)cc1)C(N)=S	i	80.8	i	i	i
O=C(N[C@H]1CC[C@H](CCNS(=O)(=O)c2cccc(Cl)c2)O[C@H]1CO)c1ccncc1	i	i	i	nt	i
C[C@@H]1CCCCO[C@@H](CN(C)S(=O)(=O)c2ccc(Cl)cc2)[C@@H](C)CN([C@@H](C)CO)C(=O)c2cc(NS(=O)(=O)c3ccccc3)ccc2O1	nt	i	nt	nt	i
CC(C)CC#Cc1ccc2c(c1)O[C@@H](CN(C)Cc1ccncc1)[C@H](C)CN([C@H](C)CO)S2(=O)=O	i	91.6	i	nt	i
C[C@H](CO)N1C[C@H](C)[C@@H](CN(C)C(=O)NC2CCCCC2)OCCCC[C@H](C)Oc2ccc(NC(=O)Nc3ccc(C(F)(F)F)cc3)cc2C1=O	i	i	i	nt	i
Cc1cccc(-c2cc(NC=O)c3ncc(-c4cccc(C(=O)N(C)C)c4)n3c2)c1	i	i	i	i	i
COc1ccc(NS(=O)(=O)c2cc(-c3cnc(C4CC4)o3)ccc2C)cc1	i	i	i	i	i
C=CCC[C@H](Cc1ccc(F)cc1)C(=O)OC[C@H](C)NC(=O)[C@H](CC=C)CC(=O)NCCO	i	i	i	i	i
C/C=C/c1ccc([C@H]2[C@H](CO)N(C(=O)CC)[C@H]2CN(C)S(C)(=O)=O)cc1	i	i	nt	nt	i
C[C@H](CO)N1C[C@H](C)[C@H](CN(C)Cc2ccccc2F)Oc2cc(C3=CCCC3)ccc2S1(=O)=O	i	i	68.4[16.7 µM]	nt	i
O=C1CCCC2=C1C(c1ccccc1)C1C(=O)c3ccccc3C1=N2 (centres undefined)	nt	i	i	i	nt
CO[C@H]1CN(C)C(=O)c2cc(NS(=O)(=O)CC(F)(F)F)ccc2OC[C@@H](C)N(Cc2cccnc2)C[C@@H]1C	i	i	nt	nt	i
Oc1ccc(Cl)cc1-c1cc(C(F)(F)C(F)F)nc(-c2ccccc2)n1	nt	i	67	i	nt
CO[C@H]1CN(C)C(=O)c2ccc(NC(=O)C3CCCC3)cc2OC[C@@H](C)N(C(=O)CC2CC2)C[C@@H]1C	i	i	i	nt	i
COc1ccc(C=C2c3ccccc3C(=O)c3ccccc32)c(OC)c1	51.7	i	i	i	i
C[C@@H]1CCCCO[C@H](CN(C)C(=O)Nc2cccc3ccccc23)[C@@H](C)CN([C@H](C)CO)C(=O)c2cc(NC(=O)c3ccncc3)ccc2O1	i	i	i	nt	i
C[C@@H]1CN([C@@H](C)CO)C(=O)c2cc(NC(=O)Nc3ccc(C(F)(F)F)cc3)ccc2O[C@@H](C)CCCCO[C@@H]1CN(C)Cc1ccc2c(c1)OCO2	i	101	i	nt	i
COc1ccccc1-c1ccc2c(c1)O[C@@H](CN(C)S(=O)(=O)c1ccccc1)[C@@H](C)CN([C@H](C)CO)S2(=O)=O	i	i	i	nt	i
O=C(N[C@@H]1CC[C@H](CCn2cc(-c3cccnc3)nn2)O[C@@H]1CO)c1ccccc1F	i	i	i	nt	i
COc1ccc(C(=O)Nc2ccc3c(c2)C(=O)N(C)C[C@H](OC)[C@@H](C)CN[C@H](C)CO3)cc1	i	i	i	nt	i
Nc1nnnn1/N=C/C(Br)=C/c1ccccc1	nt	93.0	i	i	nt
COc1ccccc1S(=O)(=O)N1CC[C@H]2[C@H](CO)Nc3ccc(-c4ccc(F)cc4)cc3[C@H]21	i	71.8	nt	nt	i
SMILES	EWS-Fli inh	PAX8 reporter	HIV Env fusion	GAA850 FXN act	CFTR F508del cor
Cc1ccc(S(=O)(=O)Nc2ccc3c(c2)C(=O)N([C@@H](C)CO)C[C@H](C)[C@H](CN(C)Cc2ccc(C(=O)O)cc2)OCCCC[C@@H](C)O3)cc1	i	i	i	nt	i
COc1ccccc1S(=O)(=O)Cc1ccc(C(=O)N2CCN(c3ccccc3)CC2)o1	nt	i	i	i	nt
O=C(NCCc1ccccc1)C(=O)Nc1nccs1	nt	i	i	i	nt
N[C@@H]1CC[C@@H](CCn2cc(C3CCCCC3)nn2)O[C@H]1CO	i	i	i	nt	i
CC(C)CC#Cc1ccc2c(c1)O[C@H](CN(C)S(=O)(=O)c1ccc(F)cc1)[C@H](C)CN([C@@H](C)CO)S2(=O)=O	i	98	61[16.7 µM]	nt	i
COc1ccc2c3c(n(C)c2c1)[C@@H](CO)N(C(=O)Nc1ccc(F)cc1)CC31CN(C(=O)Nc2c(C)noc2C)C1	i	nt	i	nt	i
COc1cccc(-c2cc(NC=O)c3ncc(-c4cc(OC)c(OC)c(OC)c4)n3c2)c1	53	i	i	i	i
C[C@H]1NC(=O)[C@@]2(C)[C@H](c3ccccc3)[C@H]3COc4ccccc4[C@@H]3N2C1=O	i	i	92	i	i
C[C@@H]1CN([C@@H](C)CO)C(=O)c2cc(NC(=O)NC3CCCCC3)ccc2O[C@@H](C)CCCCO[C@H]1CN(C)Cc1ccc(C(F)(F)F)cc1	i	78.5	i	nt	i
Cc1ccccc1NNC(=O)C(=O)NNc1ccccc1C	i	i	i	i	i
COc1ccc(NC(=O)C2=CC(c3cccs3)=NS(=O)(=O)N2C)cc1	i	i	89	i	i
Cc1cc(Nc2cccc(C(F)(F)F)c2)cc(=O)n1-c1cccc(C(F)(F)F)c1	i	i	67.5	nt	i
C[C@H](CO)N1C[C@H](C)[C@H](CN(C)C(=O)Nc2cccc3ccccc23)Oc2ncc(-c3cccc(C(F)(F)F)c3)cc2C1=O	i	nt	nt	nt	i
COCC#Cc1cnc2c(c1)C(=O)N([C@H](C)CO)C[C@@H](C)[C@@H](CN(C)C(=O)C1CCCCC1)O2	i	i	i	nt	i
CCCCOCCCNc1ncnc2c1[nH]c1ccccc12	nt	nt	88	i	nt
CCCCOc1ccc(C(=O)CCN2CCOCC2)cc1	i	69.0	i	i	i
O=C(C[C@@H]1CC[C@H](NC(=O)Nc2ccccc2F)[C@H](CO)O1)NCc1ccc(F)cc1	i	nt	nt	nt	i
COc1ccc(CCN(Cc2cccs2)S(=O)(=O)c2ccc(-n3cnnn3)cc2)cc1OC	nt	i	86	i	nt
O=C(O)CCCCCCCCc1cn(Cc2ccc(C(=O)c3ccccc3)cc2)nn1	54	i	i	i	14
Cc1ccc(S(=O)(=O)Nc2ccc3c(c2)C(=O)N([C@@H](C)CO)C[C@H](C)[C@@H](CN(C)S(=O)(=O)c2ccc(F)cc2)OCCCC[C@@H](C)O3)cc1	i	i	nt	nt	i
COc1ccc(S(=O)(=O)N(C)C[C@@H]2Oc3ccc(NC(=O)Cc4cn(C)c5ccccc45)cc3CC(=O)N([C@H](C)CO)C[C@@H]2C)cc1	i	nt	76[16.7 µM]	nt	i
C[C@@H]1CN([C@H](C)CO)S(=O)(=O)c2ccc(-c3cccnc3)cc2O[C@@H]1CN(C)C(=O)C1CC1	i	nt	i	nt	i
CC(=O)Nc1ccc(NC(=O)CN(c2ccc([N+](=O)[O-])cc2)S(=O)(=O)c2ccccc2)cc1	i	i	i	i	i
